Screens: PubChem BioAssay, several laboratories
HIF act: HIF pathway transcriptional activation | AID 1910 | U2OS HRE-luciferase reporter, luminescence; normalized: DMSO 0%, desferrioxamine 100% | activation, % at 7.5 µM (by protocol) | 300,000 tested, 0.32% active;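 active means mean activation of at least 10% of the iron chelator positive control signal, with at least half of replicates also reaching 10%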
SMARCA2 activ: SMARCA2 function activation, primary screen; MG213 cells, MMTV-luciferase reporter, dexamethasone, overnight; activation, % at 9.1 µM; 370,000 tested, 1% active; in the data active means activation above about 7.8%
GalR3 antagonist: antagonists of human GalR3; HEK293 GalR3-CNG cAMP membrane potential fluorescence; galR3 body fused to GalR1 C-terminus; inhibition, % at 3 µM; 360,000 tested, 0.44% active;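 active means inhibition above the screen-wide average plus 3 SD, cut at about 13% in these data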;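 further: forskolin and galanin both at EC90 stimulate the cells; cAMP rise reported by CNG channel membrane potential dye signal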
Target sequence (O60755 1-299 limits assumed): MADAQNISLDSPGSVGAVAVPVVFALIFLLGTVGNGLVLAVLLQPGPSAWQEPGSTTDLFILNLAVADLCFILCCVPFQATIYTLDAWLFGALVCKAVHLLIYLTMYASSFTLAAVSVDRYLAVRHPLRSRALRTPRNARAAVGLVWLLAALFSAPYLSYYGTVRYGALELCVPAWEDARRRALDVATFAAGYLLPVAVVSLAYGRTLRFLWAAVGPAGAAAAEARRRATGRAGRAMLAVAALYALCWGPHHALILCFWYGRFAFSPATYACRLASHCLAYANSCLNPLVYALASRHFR
FXN GAA850 act: activators of GAA850 frataxin (FXN) promoter | HEK293 lucGAA850 FXN promoter luciferase reporter, 24 h; percent of 10 µM SAHA response | activation, % at 6 µM | 360,000 tested, 0.56% active | AID 540364;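 active means activation above the average of all compounds screened plus 3 SD, cutoff fixed separately per campaign, cut at about 7.5% in these data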
Hsp70 activator: switches on Hsp70 transcription. HeLa Hsp70 promoter luciferase reporter, luminescence; scaled: vehicle 0, proteasome-inhibitor control 100%. activation, % at 10 µM. 200,000 tested, 0.04% active. AID 1203;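 active means activation above the mean across all tested compounds plus 3 SD, cutoff set per campaign, cut at about 5.5% in these data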
GAA30 counter: activates GAA30 frataxin promoter, counter-screen for GAA850 activators; shares compounds with FXN GAA850 act; HEK293 lucGAA30 FXN promoter luciferase, 24 h; DMSO = 0%, 5 µM ipriflavone = 100%; activation, % at 6 µM; 1,900 tested, 66% active;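 active means mean activation above the mean of solvent-only control wells plus 3 SD, cut at about 22% in these data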;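 further: counterscreen of GAA850 promoter hits where activity marks nonselective or luminescence artifacts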
GAA850 confirm: GAA850 FXN promoter activation confirmation; shares compounds with FXN GAA850 act; 1,900 tested, 86% active; HEK293 lucGAA850 FXN promoter luciferase reporter, 24 h; 100% = activation by SAHA; activation, % at 6 µM;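 active means mean activation above a set limit taken from the primary screen, cut at about 8% in these data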
GalR3 conf: confirmation of human galanin receptor 3 antagonists; 1,600 tested, 59% active; HEK293 GalR3 CNG cAMP biosensor, membrane potential fluorescence; galR3 fused to GalR1 carboxy tail; challenged with forskolin and galanin at EC90; shares compounds with GalR3 antagonist; inhibition, % at 3 µM;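 active means inhibition above the primary screen's cutoff, the mean inhibition of all screened compounds plus 3 SD, cut at about 13% in these data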
CNG parental: parental cell agonism counter-screen for GalR3 antagonists; shares compounds with GalR3 antagonist; HEK293-CNG parental cells, cAMP membrane potential fluorescence; normalised: DMSO wells 0%, forskolin wells 100%; activation, % at 3 µM; 1,600 tested, 10% active; AID 652268; in the data active means activation above about 1.3%
SMARCA2 act conf: confirmation of SMARCA2 (BRM) function activators. AID 652260. activation, % at 9.1 µM. shares compounds with SMARCA2 activ. MG213 cells, MMTV-luciferase with dexamethasone, luminescence, overnight; MG213 cells expressing E1A, Rb sequestered; DMSO wells 0%, reference activator 100%. 3,500 tested, 30% active;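 active means activation above its plate's cutoff, the mean activation of tested wells plus 3 SD, cut at about 7.9% in these data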
VP16 Luc act: activates GAL4-VP16 luciferase, flagging SMARCA2 activator hits; shares compounds with SMARCA2 activ; HEK293 GAL4-VP16 pG5luc reporter, luciferase luminescence; scaled: DMSO wells 0%, SAHA wells 100%; activation, % at 9.1 µM; 3,500 tested, 41% active;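 active means activation above the solvent-only control well mean plus 3 SD, averaged across control plates, cut at about 5.2% in these data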
Of the large screens only hits and unclear results are named; the others gave an inactive call (follow-up assays come after a bar, where shown). Only some compounds are listed: those with a hit (about 2.2% of all), similar ones and a draw of the others.

COc1ccc(-c2cc(C(=O)NN=Cc3ccccc3F)[nH]n2)cc1	none (no result: HIF act, GalR3 antagonist, FXN GAA850 act, Hsp70 activator)
C[C@H]1COc2cccc(N3CCCC3)c2S(=O)(=O)N1	none (no result: HIF act, FXN GAA850 act, Hsp70 activator)
C=C[C@@]1(C)CC(=O)[C@]2(O)[C@@]3(C)[C@@H](O)CCC(C)(C)[C@@H]3[C@H](O)[C@H](OC(C)=O)[C@@]2(C)O1	SMARCA2 activ 21, FXN GAA850 act 16 (no result: GalR3 antagonist, Hsp70 activator) | GAA30 counter inactive | GAA850 confirm 15 | SMARCA2 act conf 21 | VP16 Luc act 25
O=C(Nc1nc2ncccn2c1-c1ccccc1)c1ccc(F)cc1	none (no result: HIF act, GalR3 antagonist, FXN GAA850 act, Hsp70 activator)
COc1ccc(/C=C(/C(=O)c2cccs2)N2C=CC=CC2=C(C#N)C#N)cc1	SMARCA2 activ 15, FXN GAA850 act 14 | GAA30 counter inactive | GAA850 confirm 22 | SMARCA2 act conf inactive | VP16 Luc act 11
O=C([C@@H]1C[C@H]1c1ccccc1)N1CCC(Oc2cccnc2)CC1	none (no result: HIF act, GalR3 antagonist, FXN GAA850 act, Hsp70 activator)
CCC(=O)NC(c1ccc(OC)c(OC)c1)c1cc(Cl)c2cccnc2c1O (stereo not given)	none
Cc1ccccc1-c1nsc(SCC(=O)Nc2ccc3c(c2)OCO3)n1	none
Cc1nonc1C(=O)N/N=C/c1ccc(O)c(O)c1	SMARCA2 activ 9.0, FXN GAA850 act 9.4 | GAA30 counter 30 | GAA850 confirm 8.4 | SMARCA2 act conf inactive | VP16 Luc act inactive
Cc1ccc(Nc2nc3ccccc3[nH]2)nc1	SMARCA2 activ 8.7, FXN GAA850 act 9.4 | GAA30 counter 86 | GAA850 confirm 43 | SMARCA2 act conf inactive | VP16 Luc act 19
C[C@@H]1/C=C/CC(=O)N2[C@H](CC(=O)N[C@@H]1c1ccccc1)C[C@@H](C)[C@H]2c1ccccc1	none (no result: HIF act, GalR3 antagonist, FXN GAA850 act, Hsp70 activator)
Clc1ccc2c(c1)-c1ccccc1C1=NCCN12	SMARCA2 activ 16, FXN GAA850 act 33 (no result: HIF act, Hsp70 activator) | GAA30 counter inactive | GAA850 confirm 139 | SMARCA2 act conf 313 | VP16 Luc act inactive
O=C(N/N=C/c1ccccn1)c1ccc(Br)cc1	HIF act 16, SMARCA2 activ 12, FXN GAA850 act 23 | GAA30 counter inactive | GAA850 confirm inactive | SMARCA2 act conf inactive | VP16 Luc act 25
Cc1cc(C)c2c(N)c(C(=O)Nc3ccc([N+](=O)[O-])cc3)sc2n1	SMARCA2 activ 8.5, FXN GAA850 act 9.4 (no result: Hsp70 activator) | GAA30 counter 98 | GAA850 confirm 32 | SMARCA2 act conf inactive | VP16 Luc act 10
COC(=O)c1cc2c(c3c4cc(OC)ccc4n(S(=O)(=O)c4cccc(C)c4)c13)C(=O)N(C)C2	none (no result: HIF act, FXN GAA850 act, Hsp70 activator)
C=CCN1[C@@H](CC(C)C)COc2cc(F)ccc2S1(=O)=O	none (no result: HIF act, GalR3 antagonist, FXN GAA850 act, Hsp70 activator)
COc1nc(=O)n(C2C=CC(=O)O2)cc1F (stereo not given)	SMARCA2 activ 15, FXN GAA850 act 14 (no result: HIF act, Hsp70 activator) | GAA30 counter inactive | GAA850 confirm inactive | SMARCA2 act conf 23 | VP16 Luc act 5.7
CCCCN1CC(COc2ccc(OC)cc2)OCCS1(=O)=O (stereo not given)	none (no result: HIF act, FXN GAA850 act, Hsp70 activator)
CC(C)CCOP(=O)(c1ccc(N(C)C)cc1)C(Nc1ccccc1)c1ccc(N(C)C)cc1 (stereo not given)	none (no result: HIF act, Hsp70 activator)
CN(C(=O)[C@@H](C1CC1)[C@@H](O)c1ccc2ccccc2c1)c1ccccc1	none (no result: HIF act, GalR3 antagonist, FXN GAA850 act, Hsp70 activator)
O=C(N/N=C/c1ccccn1)c1cccc([N+](=O)[O-])c1	SMARCA2 activ 11, FXN GAA850 act 9.2 | GAA30 counter inactive | GAA850 confirm inactive | SMARCA2 act conf inactive | VP16 Luc act inactive
CCOC(=O)[C@]12CCCC=C1N(Cc1ccc(OC)cc1)C(=O)[C@@H]2CC(=O)NCCCCc1ccccc1	none (no result: HIF act, GalR3 antagonist, FXN GAA850 act, Hsp70 activator)
CCCCNc1nc(N)nc(-c2cc(Cl)ccc2O)n1	HIF act 13, SMARCA2 activ 17, FXN GAA850 act 14 | GAA30 counter 133 | GAA850 confirm 73 | SMARCA2 act conf 14 | VP16 Luc act 13
CCOc1ccc(/C=N/NC(=O)C2CC2)cc1OC	none (no result: Hsp70 activator)
COc1ccccc1CC(=O)O/N=C(\N)Cc1cccc2ccccc12	none
CCc1nc2ccc(C(=O)NCCN3CCOCC3)cn2c1N(C)Cc1ccc(OC)cc1	none (no result: HIF act, Hsp70 activator)
CCOC(CN=c1nc(N(C)C)ss1)OCC	SMARCA2 activ 14, FXN GAA850 act 8.2 (no result: HIF act, Hsp70 activator) | GAA30 counter inactive | GAA850 confirm 10 | SMARCA2 act conf inactive | VP16 Luc act 5.7
CCOC(=O)Nc1ccc2c(c1)C(=NNC(=S)NC)c1ccccc1-2	SMARCA2 activ 9.8, FXN GAA850 act 14 (no result: HIF act, Hsp70 activator) | GAA30 counter 48 | GAA850 confirm 20 | SMARCA2 act conf 16 | VP16 Luc act 8.4
CCOC(=O)c1sc(NC(=O)Cn2nnc3sc4c(c3c2=O)CCC(C(C)(C)C)C4)nc1C (stereo not given)	none
O=C(N/N=C/C(Br)=C/c1ccccc1)c1ccccc1F	SMARCA2 activ 13, FXN GAA850 act 8.5 (no result: Hsp70 activator) | GAA30 counter 110 | GAA850 confirm 42 | SMARCA2 act conf 11 | VP16 Luc act 12
CCOC(=O)C1=C(C)N=c2s/c(=C\c3ccncc3)c(=O)n2C1c1ccc2c(c1)OCO2 (stereo not given)	none
O=c1c(Cl)c(NCCCO)cnn1-c1nc2ccccc2[nH]1	SMARCA2 activ 22, GalR3 antagonist 15, FXN GAA850 act 29 | GAA30 counter 61 | GAA850 confirm 54 | GalR3 conf inactive | CNG parental inactive | SMARCA2 act conf 17 | VP16 Luc act 18
Cc1cc(C)cc(NC(=O)/C=C/c2ccc([N+](=O)[O-])s2)c1	SMARCA2 activ 8.8, FXN GAA850 act 8.7 | GAA30 counter inactive | GAA850 confirm 18 | SMARCA2 act conf inactive | VP16 Luc act inactive
CC1(C(=O)Nc2nc3ccccc3s2)CC1(Br)Br (stereo not given)	SMARCA2 activ 9.0, FXN GAA850 act 11 (no result: Hsp70 activator) | GAA30 counter 103 | GAA850 confirm 36 | SMARCA2 act conf inactive | VP16 Luc act 5.2
O=C(c1nn(-c2ccccc2)c(=O)c2ccccc12)N1CCN(c2ccccn2)CC1	none
CCOc1ccccc1NC(=O)Nc1ccsc1C(=O)OC	none (no result: Hsp70 activator)
